The values that follow come from PubChem BioAssay (EPA / NIEHS).

The term AC50 denotes the concentration giving half of the maximal activity seen.

Molecules are shown by their SMILES. Results filed as inconclusive are left out. Active and inactive are the calls of the source. The calls were made as follows: active = hit-call score of the fitted dose curve at least 0.9, where 1 is the maximum; inconclusive = response in the unintended direction; inactive = score below 0.9.

In assay [1] the target is human Insulin Receptor (InsR), INSR (gene 3643) (UniProt P06213). The assay can be described thus: NVS_ENZ_hInsR: NovaScreen (NVS) Enzymatic Assay for human Insulin Receptor (InsR) (AID 2283168). A digest of the protocol:
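Fluorescent substrate phosphorylation by recombinant kinase, product resolved by electrophoretic mobility shift, read 1 h after dosing. Screened in duplicate at 25 uM; hits (e.g., 30% inhibition) run in concentration-response to 50 uM; DMSO as baseline.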

The target of assay [2] is human Matrix Metalloproteinase-3 (MMP3), MMP3 (gene 4314) (UniProt P08254). The assay can be described thus: NVS_ENZ_hMMP3: NovaScreen (NVS) Enzymatic Assay for human Matrix Metalloproteinase-3 (MMP3) (AID 2283185). Put shortly:
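Cell-free recombinant human MMP3 activity, fluorescence intensity read 1 h after dosing. Primary screen duplicate at 25 uM, actives retested in concentration series; loss of signal vs DMSO baseline.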

In assay [3] the target is Glycogen synthase kinase-3 beta (Homo sapiens) (UniProt P49841). The assay can be described thus: NVS_ENZ_hGSK3b: NovaScreen (NVS) Enzymatic Assay for human Glycogen Synthase Kinase-3 beta (GSK3b) (AID 2283165). A digest of the protocol: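 Recombinant enzyme with specific fluorescent substrate, 1 h, product separated by electrophoretic mobility shift. Primary duplicate screen at 25 uM; actives (e.g. 30% inhibition) followed in singleton concentration-response to 50 uM. Signal loss fitted versus DMSO.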
Glycogen synthase kinase-3 beta (Homo sapiens), sequence (P49841 whole entry, looked up): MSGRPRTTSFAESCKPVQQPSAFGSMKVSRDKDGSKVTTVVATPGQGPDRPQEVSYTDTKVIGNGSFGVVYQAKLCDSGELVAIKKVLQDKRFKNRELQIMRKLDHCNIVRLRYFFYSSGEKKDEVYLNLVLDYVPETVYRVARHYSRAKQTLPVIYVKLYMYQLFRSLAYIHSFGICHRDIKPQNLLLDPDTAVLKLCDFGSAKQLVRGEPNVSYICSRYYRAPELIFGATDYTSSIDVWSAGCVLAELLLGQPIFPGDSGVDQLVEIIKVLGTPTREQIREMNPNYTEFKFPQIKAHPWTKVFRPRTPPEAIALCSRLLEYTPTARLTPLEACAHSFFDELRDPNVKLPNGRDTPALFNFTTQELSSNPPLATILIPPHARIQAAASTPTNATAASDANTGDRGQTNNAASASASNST

In assay [4] the target is human Mitogen-Activated Protein Kinase 1 (MAPK 1), MAPK1 (gene 5594) (UniProt P28482). In words: NVS_ENZ_hMAPK1: NovaScreen (NVS) Enzymatic Assay for human Mitogen-Activated Protein Kinase 1 (MAPK 1) (AID 2283175). Put shortly:
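Cell-free recombinant human MAPK1 enzymatic assay, fluorescence/electrophoretic mobility shift read at 1 h; loss of signal vs DMSO. Primary screen in duplicate at 25 uM; actives (e.g. ≥30% inhibition) run as concentration-response up to 50 uM.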

In assay [5] the target is human MAP Kinase-Activated Protein Kinase 2 (MAPKAPK2), MAPKAPK2 (gene 9261) (UniProt P49137). The assay can be described thus: NVS_ENZ_hMAPKAPK2: NovaScreen (NVS) Enzymatic Assay for human MAP Kinase-Activated Protein Kinase 2 (MAPKAPK2) (AID 2283178). A digest of the protocol:
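Cell-free recombinant human MAPKAPK2 activity measured by fluorescence with electrophoretic mobility shift separation of substrate and product, 1 hr after dosing. Loss of signal versus DMSO; primary screen at 25 uM, concentration-response up to 50 uM.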

For assay [6], the target named is human Phosphodiesterase 4A1 (PDE4A1), PDE4A (gene 5141) (UniProt P27815). In words: NVS_ENZ_hPDE4A1: NovaScreen (NVS) Enzymatic Assay for human Phosphodiesterase 4A1 (PDE4A1) (AID 2283191). Put shortly: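 Cell-free recombinant human PDE4A1 with fluorescent substrate; product separated by electrophoretic mobility shift, 1 h. Screened at 25 uM, then up to 50 uM in concentration-response; loss of signal fitted against DMSO.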
human Phosphodiesterase 4A1 (PDE4A1), PDE4A (gene 5141), sequence (P27815 whole entry, looked up): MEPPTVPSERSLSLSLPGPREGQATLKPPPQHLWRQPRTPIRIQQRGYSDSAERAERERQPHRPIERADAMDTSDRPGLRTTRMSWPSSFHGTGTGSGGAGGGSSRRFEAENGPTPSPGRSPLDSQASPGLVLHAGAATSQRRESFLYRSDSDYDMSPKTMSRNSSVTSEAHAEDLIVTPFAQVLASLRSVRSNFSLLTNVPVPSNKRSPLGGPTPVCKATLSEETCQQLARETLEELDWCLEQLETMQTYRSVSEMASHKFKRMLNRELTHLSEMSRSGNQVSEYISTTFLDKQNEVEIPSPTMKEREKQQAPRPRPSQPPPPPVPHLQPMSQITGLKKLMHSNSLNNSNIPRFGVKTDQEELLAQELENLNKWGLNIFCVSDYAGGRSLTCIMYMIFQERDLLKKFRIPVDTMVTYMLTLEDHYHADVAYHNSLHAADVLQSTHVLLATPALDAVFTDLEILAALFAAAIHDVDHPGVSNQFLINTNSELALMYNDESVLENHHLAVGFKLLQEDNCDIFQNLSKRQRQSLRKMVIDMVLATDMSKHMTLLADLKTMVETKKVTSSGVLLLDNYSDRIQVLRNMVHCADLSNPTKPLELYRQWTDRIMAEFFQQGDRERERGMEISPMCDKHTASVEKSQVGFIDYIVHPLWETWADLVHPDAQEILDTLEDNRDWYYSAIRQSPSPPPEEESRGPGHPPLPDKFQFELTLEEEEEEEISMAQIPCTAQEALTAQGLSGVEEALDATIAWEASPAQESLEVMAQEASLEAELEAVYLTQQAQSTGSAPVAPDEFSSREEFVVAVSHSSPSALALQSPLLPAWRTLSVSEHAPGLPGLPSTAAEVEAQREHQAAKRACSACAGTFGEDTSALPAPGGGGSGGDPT

Assay [7] deals with human IkappaB Kinase alpha (IKKa), CHUK (gene 1147) (UniProt O15111). The assay can be described thus: NVS_ENZ_hIKKa: NovaScreen (NVS) Enzymatic Assay for human IkappaB Kinase alpha (IKKa) (AID 2283167). Put shortly: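 Cell-free recombinant human IKKa with fluorescent substrate, product separated by electrophoretic mobility shift; read 1 hour after dosing. Primary screen duplicate at 25 uM, actives then concentration-response up to 50 uM; loss of signal relative to DMSO.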

The target in assay [8] is human NIMA (Never In Mitosis Gene A)-Related Kinase 2 (NEK2), NEK2 (gene 4751) (UniProt P51955). The assay can be described thus: NVS_ENZ_hNEK2: NovaScreen (NVS) Enzymatic Assay for human NIMA (Never In Mitosis Gene A)-Related Kinase 2 (NEK2) (AID 2283188). A digest of the protocol:
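Cell-free NEK2 enzyme activity after 1 h exposure, read by fluorescence with electrophoretic mobility shift separating substrate and product. Primary screen in duplicate at 25 uM; actives then run as concentration series. Loss of signal versus DMSO scored.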

The target of assay [9] is human Matrix Metalloproteinase-2 (MMP2), MMP2 (gene 4313) (UniProt P08253). The assay can be described thus: NVS_ENZ_hMMP2: NovaScreen (NVS) Enzymatic Assay for human Matrix Metalloproteinase-2 (MMP2) (AID 2283184). Put shortly:
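Cell-free recombinant MMP2 activity with a fluorescent substrate, read 1 h after dosing. Primary screen in duplicate at 25 uM; actives then run in concentration series; loss of signal fitted versus DMSO.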

In assay [10] the target is human Matrix Metalloproteinase-9 (MMP9), MMP9 (gene 4318) (UniProt P14780). In words: NVS_ENZ_hMMP9: NovaScreen (NVS) Enzymatic Assay for human Matrix Metalloproteinase-9 (MMP9) (AID 2283190).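 Also: cell-free recombinant MMP9 protease activity read by fluorescent substrate signal; active means inhibition seen as loss of fluorescence signal versus DMSO.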 Put shortly: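 Screening concentration 25 uM, duplicate wells, then dose series for confirmation. Cell-free enzymatic reaction measured by fluorescence intensity 1 h post-dosing; decreased signal versus DMSO taken as activity.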
human Matrix Metalloproteinase-9 (MMP9), MMP9 (gene 4318), sequence (P14780 whole entry, looked up): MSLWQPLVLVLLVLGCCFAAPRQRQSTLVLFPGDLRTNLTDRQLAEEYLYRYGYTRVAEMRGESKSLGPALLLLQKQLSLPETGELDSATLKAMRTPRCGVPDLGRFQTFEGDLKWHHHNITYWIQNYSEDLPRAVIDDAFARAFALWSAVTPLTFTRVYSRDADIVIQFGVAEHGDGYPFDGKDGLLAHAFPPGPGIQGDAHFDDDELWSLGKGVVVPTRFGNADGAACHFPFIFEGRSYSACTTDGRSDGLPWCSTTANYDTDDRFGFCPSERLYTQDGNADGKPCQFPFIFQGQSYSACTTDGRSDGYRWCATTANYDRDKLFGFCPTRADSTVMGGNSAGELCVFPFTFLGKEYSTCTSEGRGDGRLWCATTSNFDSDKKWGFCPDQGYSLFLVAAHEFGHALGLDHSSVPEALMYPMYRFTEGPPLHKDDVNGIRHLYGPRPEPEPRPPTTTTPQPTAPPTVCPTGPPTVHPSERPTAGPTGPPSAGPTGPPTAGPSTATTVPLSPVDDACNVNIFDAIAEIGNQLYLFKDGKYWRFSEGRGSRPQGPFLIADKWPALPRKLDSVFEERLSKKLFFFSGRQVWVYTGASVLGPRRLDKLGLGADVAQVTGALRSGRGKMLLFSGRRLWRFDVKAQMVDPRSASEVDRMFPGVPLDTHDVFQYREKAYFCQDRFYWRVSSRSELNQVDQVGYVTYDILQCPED

For assay [11], the target named is human Matrix Metalloproteinase-7 (MMP7), MMP7 (gene 4316) (UniProt P09237). The assay can be described thus: NVS_ENZ_hMMP7: NovaScreen (NVS) Enzymatic Assay for human Matrix Metalloproteinase-7 (MMP7) (AID 2283183). Put shortly:
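Cell-free fluorescence enzymatic assay read 1 h after compound addition, activity loss analyzed against DMSO. Primary duplicate testing at 25 uM; compounds meeting threshold rerun in singleton concentration-response up to 50 uM.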

The target in assay [12] is Collagenase 3 (Homo sapiens) (UniProt P45452). In words: NVS_ENZ_hMMP13: NovaScreen (NVS) Enzymatic Assay for human Matrix Metalloproteinase-13 (MMP13) (AID 2283182). A digest of the protocol:
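Recombinant MMP13 cleaving fluorescent substrate, cell-free, measured 1 h after dosing. Primary duplicate screen at 25 uM; actives tested in concentration-response up to 50 uM; loss of signal relative to DMSO.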

Assay [13] addresses human Matrix Metalloproteinase-1 (MMP1), MMP1 (gene 4312) (UniProt P03956). In words: NVS_ENZ_hMMP1: NovaScreen (NVS) Enzymatic Assay for human Matrix Metalloproteinase-1 (MMP1) (AID 2283181). Put shortly:
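Human MMP1 enzyme activity measured by fluorescence 1 h after dosing, cell-free, with a specific substrate. Screened in duplicate at 25 uM; hits (e.g. 30% inhibition) run in concentration-response up to 50 uM; loss of signal versus DMSO.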

Assay [14] deals with human p21 Activated Kinase 4 (PAK4), PAK4 (gene 10298) (UniProt O96013). In words: NVS_ENZ_hPAK4: NovaScreen (NVS) Enzymatic Assay for human p21 Activated Kinase 4 (PAK4) (AID 2283189). Put shortly: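 Cell-free recombinant human PAK4 activity assay; fluorescent substrate and product separated by electrophoretic mobility shift, read 1 h after dosing. Initially tested in duplicate at 25 uM, relative to DMSO baseline.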
human p21 Activated Kinase 4 (PAK4), PAK4 (gene 10298), sequence (O96013 whole entry, looked up): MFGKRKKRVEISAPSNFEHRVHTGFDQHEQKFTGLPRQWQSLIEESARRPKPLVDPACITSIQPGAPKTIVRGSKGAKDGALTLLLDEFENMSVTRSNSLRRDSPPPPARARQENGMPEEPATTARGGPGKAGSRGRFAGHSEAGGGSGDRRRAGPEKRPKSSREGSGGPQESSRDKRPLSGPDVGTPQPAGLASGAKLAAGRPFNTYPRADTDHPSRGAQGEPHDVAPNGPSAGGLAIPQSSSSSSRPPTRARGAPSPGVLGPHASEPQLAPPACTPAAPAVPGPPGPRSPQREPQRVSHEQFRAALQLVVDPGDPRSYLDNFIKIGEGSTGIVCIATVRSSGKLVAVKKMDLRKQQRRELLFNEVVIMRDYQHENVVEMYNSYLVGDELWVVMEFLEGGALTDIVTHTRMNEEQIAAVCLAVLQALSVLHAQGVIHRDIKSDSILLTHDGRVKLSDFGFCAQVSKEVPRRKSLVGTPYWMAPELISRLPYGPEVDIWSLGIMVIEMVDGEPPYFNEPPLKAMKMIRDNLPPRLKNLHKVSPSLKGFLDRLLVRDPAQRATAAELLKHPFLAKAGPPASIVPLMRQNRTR

For assay [15], the target named is Mitogen-activated protein kinase 3 (Homo sapiens) (UniProt P27361). In words: NVS_ENZ_hMAPK3: NovaScreen (NVS) Enzymatic Assay for human Mitogen-Activated Protein Kinase 3 (MAPK 3) (AID 2283177). Put shortly:
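Cell-free enzymatic assay with recombinant protein and specific substrate; fluorescence and electrophoretic mobility shift read-out 1 h after dosing. Primary screen duplicate at 25 uM; actives then run in concentration-response up to 50 uM, loss of signal versus DMSO.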

human Matrix Metalloproteinase-2 (MMP2), MMP2 (gene 4313), sequence (P08253 whole entry, looked up): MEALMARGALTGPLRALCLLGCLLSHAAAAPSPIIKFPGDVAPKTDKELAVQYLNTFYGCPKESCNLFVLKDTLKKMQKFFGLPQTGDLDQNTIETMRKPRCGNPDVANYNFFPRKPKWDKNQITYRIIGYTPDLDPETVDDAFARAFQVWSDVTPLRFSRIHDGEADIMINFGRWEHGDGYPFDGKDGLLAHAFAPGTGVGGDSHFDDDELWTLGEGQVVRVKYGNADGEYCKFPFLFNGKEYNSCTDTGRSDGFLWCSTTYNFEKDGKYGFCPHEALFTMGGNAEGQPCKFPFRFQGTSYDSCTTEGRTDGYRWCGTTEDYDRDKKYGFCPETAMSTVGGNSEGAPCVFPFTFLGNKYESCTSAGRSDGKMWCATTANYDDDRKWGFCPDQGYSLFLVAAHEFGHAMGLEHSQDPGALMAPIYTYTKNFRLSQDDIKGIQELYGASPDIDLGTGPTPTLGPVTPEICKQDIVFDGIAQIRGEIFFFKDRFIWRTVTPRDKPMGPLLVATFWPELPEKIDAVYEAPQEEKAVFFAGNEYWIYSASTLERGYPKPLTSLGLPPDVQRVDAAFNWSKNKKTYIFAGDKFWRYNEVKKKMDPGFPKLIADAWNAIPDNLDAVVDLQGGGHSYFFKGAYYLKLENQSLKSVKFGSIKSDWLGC
human MAP Kinase-Activated Protein Kinase 2 (MAPKAPK2), MAPKAPK2 (gene 9261), sequence (P49137 whole entry, looked up): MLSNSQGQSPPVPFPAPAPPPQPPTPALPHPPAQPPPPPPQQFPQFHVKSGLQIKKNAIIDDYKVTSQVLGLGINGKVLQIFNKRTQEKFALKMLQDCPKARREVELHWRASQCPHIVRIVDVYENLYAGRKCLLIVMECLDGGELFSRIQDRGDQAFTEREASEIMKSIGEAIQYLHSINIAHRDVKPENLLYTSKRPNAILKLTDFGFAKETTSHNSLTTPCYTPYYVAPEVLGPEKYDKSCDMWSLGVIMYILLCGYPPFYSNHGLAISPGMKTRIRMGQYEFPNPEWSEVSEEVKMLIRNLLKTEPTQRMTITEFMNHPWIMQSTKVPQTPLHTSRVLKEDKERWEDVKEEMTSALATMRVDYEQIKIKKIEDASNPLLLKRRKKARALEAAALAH
human Matrix Metalloproteinase-3 (MMP3), MMP3 (gene 4314), sequence (P08254 whole entry, looked up): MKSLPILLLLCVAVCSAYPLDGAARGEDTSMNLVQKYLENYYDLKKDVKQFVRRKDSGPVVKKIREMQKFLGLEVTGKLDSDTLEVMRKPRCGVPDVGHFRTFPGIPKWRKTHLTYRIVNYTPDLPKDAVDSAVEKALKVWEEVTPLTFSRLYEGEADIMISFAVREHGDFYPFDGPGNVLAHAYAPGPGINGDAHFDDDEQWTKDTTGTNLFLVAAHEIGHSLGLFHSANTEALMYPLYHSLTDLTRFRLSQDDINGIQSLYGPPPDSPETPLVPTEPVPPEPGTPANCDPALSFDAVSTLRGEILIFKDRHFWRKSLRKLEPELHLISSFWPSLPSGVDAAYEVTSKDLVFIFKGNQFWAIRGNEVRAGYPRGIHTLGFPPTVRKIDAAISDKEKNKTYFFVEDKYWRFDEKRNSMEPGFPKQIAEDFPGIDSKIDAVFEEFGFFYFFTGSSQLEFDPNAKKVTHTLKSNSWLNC
human Matrix Metalloproteinase-1 (MMP1), MMP1 (gene 4312), sequence (P03956 whole entry, looked up): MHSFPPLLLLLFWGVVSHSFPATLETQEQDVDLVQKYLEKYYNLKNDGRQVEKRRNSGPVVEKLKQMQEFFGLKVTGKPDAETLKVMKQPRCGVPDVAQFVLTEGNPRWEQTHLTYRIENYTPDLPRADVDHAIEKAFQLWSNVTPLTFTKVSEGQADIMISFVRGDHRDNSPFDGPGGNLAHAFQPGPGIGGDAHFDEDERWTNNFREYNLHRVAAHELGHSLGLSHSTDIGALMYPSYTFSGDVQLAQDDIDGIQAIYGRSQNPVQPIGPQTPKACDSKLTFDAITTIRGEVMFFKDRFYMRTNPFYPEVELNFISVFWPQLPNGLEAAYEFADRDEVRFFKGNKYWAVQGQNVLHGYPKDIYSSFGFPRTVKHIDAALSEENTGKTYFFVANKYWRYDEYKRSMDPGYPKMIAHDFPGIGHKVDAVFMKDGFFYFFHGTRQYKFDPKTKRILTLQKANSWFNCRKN
human Matrix Metalloproteinase-7 (MMP7), MMP7 (gene 4316), sequence (P09237 whole entry, looked up): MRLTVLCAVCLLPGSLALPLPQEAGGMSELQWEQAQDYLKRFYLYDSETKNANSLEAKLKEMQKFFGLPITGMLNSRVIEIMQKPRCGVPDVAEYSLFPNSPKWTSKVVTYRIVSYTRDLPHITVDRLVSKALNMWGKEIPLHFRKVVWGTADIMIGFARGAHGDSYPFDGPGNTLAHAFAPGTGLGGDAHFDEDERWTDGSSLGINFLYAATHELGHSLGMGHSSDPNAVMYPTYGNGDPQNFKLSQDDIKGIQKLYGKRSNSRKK

Take `c1ccc2c(c1)-c1cccc3cccc-2c13`: the result in [1] was inactive. In [2], the AC50 was 5.24 µM (active).

In the case of `O=C(Oc1ccc(Br)cc1)N1CCN2CCC1CC2`, the result in assay [3], in assay [4], in [5] and in assay [6] was inactive.

As to `ClCCOCCCl`, the compound was classed as inactive in assay [7] and in assay [2].

With `Clc1ccccc1Cl`, the call in assay [3] was inactive.

`CCCCC(CC)COC(=O)c1ccc(C(=O)OCC(CC)CCCC)c(C(=O)OCC(CC)CCCC)c1` (configuration not stated): the result in assay [8] was inactive.

Turning to `CCCCCOC(=O)c1ccccc1C(=O)OCCCCC`, the compound was called inactive in assay [9]. In addition, the AC50 in [10] was 12.6 µM (active).

With `c1ccc(C2CO2)cc1` (configuration not stated), the call in [10] was inactive.

Regarding `CC(C)COC(=O)c1ccccc1C(=O)OCC(C)C`, the call in assay [11] was inactive.

In the case of `CCC[CH2][Sn]([Cl])([CH2]CCC)[CH2]CCC`, the AC50 in assay [11] is 12.8 µM (active).

Regarding `CC(C)(C)OOC(C)(C)CCC(C)(C)OOC(C)(C)C`, in [6], the result was inactive.

`Cc1ccc(N=C=O)cc1N=C=O`: the AC50 in [12] was 4.21 µM (active); in assay [9] it was 10.3 µM (active); in assay [2], 40 µM (active). The compound was classed as inactive in assay [10].

Regarding `O=C(Nc1ccccc1)c1ccccc1I`, the result in [4], in [12] and in assay [11] was inactive.

In the case of `Oc1ccccc1Cl`, the call in assay [13], in [9] and in assay [2] was inactive.

`O=Cc1ccco1`: the result in [10] was inactive.

As to `CS(=O)(=O)NC(=O)c1cc(Oc2ccc(C(F)(F)F)cc2Cl)ccc1[N+](=O)[O-]`, the compound was classed as inactive in assay [6].

Take `COP(=S)(OC)SCN1C(=O)c2ccccc2C1=O`: the concentration at half-maximal activity (AC50) in [13] is 11.7 µM (active).

Turning to `C1=Cc2cccc3cccc1c23`, the result in [10] was inactive.

For the compound `Cn1cc(-c2ccccc2)c(=O)c(-c2cccc(C(F)(F)F)c2)c1`, the compound was called inactive in assay [14].

In the case of `CC(C)N(Cc1ccccc1)C(=O)C(C)(C)C`, the result in assay [5] and in assay [11] was inactive.

Turning to `Nc1ccc(Cl)cc1N`, the call in assay [5] was inactive.

Regarding `Clc1ccc(C(c2ccc(Cl)cc2)C(Cl)(Cl)Cl)cc1`, the outcome in assay [9] and in [10] was inactive.

`[As]#[In]`: the compound was called inactive in assay [11].

As for `CC(C)(C)C(O)(CCc1ccc(Cl)cc1)Cn1cncn1` (configuration not stated), the compound was called inactive in [9] and in assay [2].

For `Nc1ccc(Oc2ccc(N)cc2)cc1`, the AC50 in assay [9] was 19.2 µM (active).

Regarding `C[C@]12C=CC3=C4CCC(=O)C=C4CC[C@H]3[C@@H]1CC[C@@H]2O`, the compound was called inactive in assay [15] and in [14].

As to `Cc1cc(N=Nc2ccccc2C)ccc1N`, in [14], the outcome was inactive.

Regarding `CCCSC(=O)N(CCC)CCC`, in [5], the call was inactive.

For the compound `CCOc1cccc(C2(N3CCN(c4ccccc4)CC3)CCC(C)CC2)c1` (configuration not stated), the outcome in assay [13] was inactive. For the same compound, the AC50 in [12] is 17.7 µM (active).

For the compound `CNC(=O)Oc1cccc2c1OC(C)(C)C2`, in assay [9], the outcome was inactive.
